Reference: PubChem BioAssay AID485344 (National Center for Advancing Translational Sciences (NCATS), 2010)
About 6,900 (2%) of roughly 340,000 compounds were called active. What follows is part of a selection rich in actives, with near analogues and random picks from the rest. A number with no mark means an inactive call. Cut-off read from the data, not from the text of the source: active = inhibition above about 30%; inactive = below that, where a call was filed.

target: D(2) dopamine receptor (Homo sapiens) (UniProt P14416); test: HTS Assay for Allosteric Antagonists of the Human D2 Dopamine Receptor: Primary Screen for Antagonists; conditions: HEK293 TREx D2 cells, calcium flux, dopamine EC80; at 10 µM; hits give high values; note: 0% is about no effect
Sequence (P14416 whole entry, looked up): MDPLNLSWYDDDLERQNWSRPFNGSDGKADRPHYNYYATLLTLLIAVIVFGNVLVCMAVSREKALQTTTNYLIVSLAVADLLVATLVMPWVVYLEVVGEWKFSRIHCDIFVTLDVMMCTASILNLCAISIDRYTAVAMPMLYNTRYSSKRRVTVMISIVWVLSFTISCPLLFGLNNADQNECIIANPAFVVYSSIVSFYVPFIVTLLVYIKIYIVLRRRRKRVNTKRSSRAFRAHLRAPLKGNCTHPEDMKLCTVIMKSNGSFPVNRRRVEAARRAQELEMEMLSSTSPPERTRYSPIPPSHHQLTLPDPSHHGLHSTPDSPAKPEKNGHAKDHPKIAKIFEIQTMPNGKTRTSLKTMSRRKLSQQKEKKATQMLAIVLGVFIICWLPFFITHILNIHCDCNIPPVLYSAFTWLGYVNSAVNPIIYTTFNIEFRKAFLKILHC
Text: NIH Chemical Genomics Center [NCGC] NIH Molecular Libraries Probe Centers Network [MLPCN] MLPCN Grant: NS064831-01 Assay Submitter (PI): David Sibley Dopamine receptors (DARs) are involved in the etiology and/or therapy of a number of neuropsychiatric and endocrine disorders. For instance, all receptor-based antiparkinsonian drugs work via stimulating the D2 DAR subtype whereas all FDA-approved antipsychotic agents are antagonists of this receptor. […] There are three different types of allosteric modulators that we are seeking, two of which will stimulate or augment receptor signaling, allosteric agonists and potentiators, while the third, allosteric antagonists, will attenuate receptor signaling. The present primary screening assay measures compound antagonism after an EC80 addition of dopamine by tracking calcium flux in a […], inducible Hek293 Trex D2 cell line.
Freshly passaged cells are plated in 1536 well black, clear bottom plates at a density of 4000 cells/well in 3 ul of complete media containing 1x tetracycline inducer. After an overnight incubation at 30 C in 5% CO2, cells are loaded with 2 ul of the no wash Calcium Assay Kit (ABD Bioquest) and incubated at room temperature for 30 to 90 minutes. Agonist read: A 10 cycle (1 second/cycle) baseline measurement is taken and then the FDSS online 1536 pintool delivers 23 nl of compound library (as well as dopamine controls) to the plate. The plate is measured for kinetically at 1 cycle/sec for 180 seconds. Following the 180 second read, 1 ul of an EC80 (negative modulation assay) is delivered by an onboard pipette head. Measurements are taken kinetically for an additional 180 seconds.

Compared with COC(=O)/C(=C1\Oc2ccc(C(C)(C)C)cc2S1)C(F)(F)F, Cn1c(N)c(C(=O)COC(=O)/C=C/c2cccc(C(F)(F)F)c2)c(=O)n(C)c1=O is lower in inhibition: 0.21% for the first, -16.8% for the second.

Compared with CCOC(=O)c1nnn(-c2nonc2OC)c1-c1ccccc1, CCOC(=O)CNc1nc(Cl)nc(Nc2ccccc2)n1 is higher in inhibition: 1.66% for the first, 6.97% for the second.

Compared with COc1ccc(S(=O)(=O)N2CCN(CC(=O)N3c4ccccc4CC3C)CC2)cc1OC (configuration not stated), COc1cccc(CNS(=O)(=O)c2ccc3c(c2)CC(C)N3C(C)=O)c1 (configuration not stated) is higher in inhibition: -15.7% for the first, -5.54% for the second.

First: CCCCn1c(N)c(N(CCC(C)C)C(=O)COC(=O)c2cccnc2OCC)c(=O)[nH]c1=O
Second: CCCCCN(C(=O)CCC(=O)OCCOc1ccc(OC)cc1)c1c(N)n(CCCC)c(=O)[nH]c1=O
The inhibition of the first is lower: -12.2% for the first, -2.34% for the second.

Compared with Cc1ccc(NC(=O)NC(=O)c2ccccc2)cc1F, O=C(NC(=O)c1ccccc1)NC(=O)c1ccccc1 is higher in inhibition: -2% for the first, 27% for the second.

First: CC(C)Cc1nnc(NC(=O)CCNC(=O)c2ccccc2Cl)s1
Second: CCC(C(=O)OCC(=O)Nc1c(Cl)cc(Cl)cc1Cl)c1ccccc1 (configuration not stated)
The inhibition of the first is lower: -3.78% for the first, -3.7% for the second.

First: Cc1ccc(NC(=O)Cc2nc(COC(=O)C(C)NS(=O)(=O)c3ccc(C)cc3)cs2)cc1 (configuration not stated)
Second: Cc1ccc(OCCNC(=O)CCNS(=O)(=O)c2ccc(Br)cc2)cc1
The inhibition of the first is lower: 2.42% for the first, 23.7% for the second.

Compared with Cc1cccc(OCC(=O)Nc2ccc(C(=O)O)cc2NC(=O)COc2cccc(C)c2)c1, COc1ccc(OCC(=O)NNC(=O)c2cccc(C)c2)cc1 is higher in inhibition: -10.4% for the first, 1.66% for the second.

First: O=C(NCCc1ccc(F)cc1)c1ccc2nccnc2c1
Second: Cc1nnc(NC(=O)c2ccc3nccnc3c2)s1
The inhibition of the first is lower: -19% for the first, 3.14% for the second.

Going from CCOc1ccc(C(O)Cn2c(=N)n(CCN3CCCCC3)c3ccccc32)cc1 (configuration not stated) to O=C(c1ccc(OC2CCN(C/C=C/c3ccc(F)cc3)CC2)cc1)N1CCCCC1, the inhibition rises from -7.44% to 26.2%.

Compared with COc1cccc(OCC(O)CN2CCN(CCO)CC2)c1 (configuration not stated), CCc1sc(C(=O)N2CCN(CC(=O)Nc3cccc(F)c3)CC2)cc1C is higher in inhibition: -3.18% for the first, 22.4% for the second.

First: COc1ccc(C)cc1NC(=O)CCCN1C(=O)NC(C)(C)C1=O
Second: Cc1cc(Br)ccc1NC(=O)CN(C)C(=O)CN1C(=O)NC2(CCCC2)C1=O
The inhibition of the first is lower: -9.24% for the first, 7.4% for the second.

Compared with CC1(C(=O)OCC(=O)Nc2ncc(Cl)cc2Cl)CC1(Cl)Cl (configuration not stated), Cc1cc(C)cc(NC(=O)COC(=O)c2cc(C)oc2C)c1 is lower in inhibition: 11.7% for the first, -1.43% for the second.

Compared with C=CCN1C(=O)c2ccc(C(=O)N3CCC(C(=O)OCC)CC3)cc2C1=O, CCN(C(=O)COC(=O)C1CCN(S(=O)(=O)c2ccc(C)c(C)c2)CC1)C1CCS(=O)(=O)C1 (configuration not stated) is higher in inhibition: 2.03% for the first, 10.6% for the second.

Compared with CSCC(=O)N1CCCC(C(=O)c2cc(F)ccc2F)C1 (configuration not stated), COc1cccc2c(=O)n(CC(=O)N3CCCCCC3)ccc12 is higher in inhibition: -7.86% for the first, 5.43% for the second.

First: O=C(NCCS(=O)(=O)N1CCN(c2ccccc2)CC1)c1ccco1
Second: CC(=O)c1ccc(S(=O)(=O)NCCC(=O)N2CCN(c3ccccn3)CC2)cc1
The inhibition of the first is higher: 9.95% for the first, -35% for the second.

First: Cc1csc2nc(COC(=O)c3cccc(N(C)C)c3)cc(=O)n12
Second: Cc1ccc(S(=O)(=O)N(C)C)cc1NC(=O)c1ccc(-n2cncn2)c([N+](=O)[O-])c1
The inhibition of the first is lower: -21.3% for the first, 2.81% for the second.

Going from CCNc1c(NS(=O)(=O)c2ccc(C3CCCCC3)cc2)c(=O)oc2ccccc12 to Nc1c(NCCc2ccccc2)c2ccccc2oc1=O, the inhibition falls from 16.7% to -22.5%.

Going from CCC1(C)NC(=O)N(CC(=O)N2CCN(c3cccc(Cl)c3)CC2)C1=O (configuration not stated) to CCc1nn(CC(=O)N2CCN(CC)CC2)c(=O)c2cccn12, the inhibition falls from 22.3% to 1.45%.

Going from CCc1ccc(-c2nn(-c3ccccc3C)cc2C(=O)N2CCN(C3CCS(=O)(=O)C3)CC2)cc1 (configuration not stated) to O=C(CN1CCN(C2CCS(=O)(=O)C2)CC1)N1N=C(c2ccc(Cl)cc2)CC1c1ccco1 (configuration not stated), the inhibition falls from 3.49% to -10.4%.

Going from CN(C)C1=NC[C@H](Cc2ccccc2)N1CCc1ccc(F)cc1 to CN(Cc1ccccc1Cl)C(=O)C1CCC(=O)N(CCc2cccc(F)c2)C1 (configuration not stated), the inhibition rises from -4.3% to -0.289%.

First: COc1ccc(C(=O)NCc2ccc(C)cc2)cc1S(=O)(=O)N1CCCC1
Second: CC(=O)c1ccc(OCCCC(=O)Nc2ccc(C)c(S(=O)(=O)N3CCOCC3)c2)cc1
The inhibition of the first is lower: -8.88% for the first, 6.79% for the second.

Going from CC1CCN(C(=O)COC(=O)CCC(=O)c2cccs2)CC1 to O=C(OCC(=O)N1CCOCC1)c1ccc2ccccc2c1, the inhibition falls from 24% to -1.03%.

First: Cc1cc(=O)oc2c3c(cc(OCC(=O)N[C@H](C(=O)O)c4ccccc4)c12)OC(C)(C)CC3
Second: Cc1c(C)c2c(OCC(=O)NCCCO)cc3c(c2oc1=O)CCC(C)(C)O3
The inhibition of the first is higher: 3.15% for the first, -0.698% for the second.

Going from CCN(C(=O)COC(=O)c1c(C)nn(-c2ccccc2)c1Cl)c1c(N)n(Cc2ccccc2)c(=O)[nH]c1=O to COc1ccc(F)cc1C(=O)COC(=O)c1n[nH]c(=O)c2ccccc12, the inhibition falls from -3.1% to -10.9%.

First: O=C(CSc1nnc(CN2CCCC2)n1-c1ccc(F)cc1)c1ccc2c(c1)OCO2
Second: O=C(c1ccccc1)c1ccc2nc(N3CCCCC3)c3nncn3c2c1
The inhibition of the first is higher: 8.14% for the first, -2.11% for the second.

Going from CCNC(=O)c1cccc(NC(=O)C2CC(=O)N(CCc3ccccc3)C2)c1 (configuration not stated) to O=C(CCNS(=O)(=O)c1ccccc1)NCCCc1ccccc1, the inhibition rises from -18% to 21%.

Going from COc1ccc(Nc2ncnc3sc(-c4ccccc4)cc23)c(OC)c1 to COc1cc2ccccc2cc1C(=O)Nc1ccncc1, the inhibition rises from -16.4% to 5.03%.

Compared with c1ccc2c(c1)OCC(CNc1ncnc3nc[nH]c13)O2 (configuration not stated), CCC(C)N(C(=O)CSc1ncnc2c1cnn2-c1ccccc1)C1CCS(=O)(=O)C1 (configuration not stated) is higher in inhibition: -3.03% for the first, 1.86% for the second.

Going from CN(C)CCN(C(=O)CN1C(=O)c2ccccc2C1=O)c1nc2cc3c(cc2s1)OCCO3 to CCOc1ccc(NC(=O)CN(C)C(=O)CSc2ccccc2)cc1OCC, the inhibition rises from 12.4% to 13.7%.

Compared with O=C(Cc1cc(=O)[nH][nH]1)N/N=C/c1ccccc1[N+](=O)[O-], COc1cc(/C=N/NC(=O)Cc2ccccc2)cc(OC)c1OC is lower in inhibition: 11.1% for the first, 1.38% for the second.

Going from O=C(CCC1CCCN(C(=O)Cc2ccc(F)cc2)C1)N1CCN(c2ccccn2)CC1 (configuration not stated) to Cc1nc(N2CCN(c3ccccn3)CC2)c2c(C)c(C(=O)Nc3ccc(F)cc3)sc2n1, the inhibition rises from -9.86% to 8.07%.

First: CC(OC(=O)c1cc2ccccc2o1)C(=O)Nc1ccc(N2CCOCC2)cc1 (configuration not stated)
Second: O=C(CN1CCc2ccccc2C1)Nc1cccc(S(=O)(=O)N2CCOCC2)c1
The inhibition of the first is higher: 8.62% for the first, -6.15% for the second.

Going from Brc1ccccc1CN1CCC(Cc2ccccc2)CC1 to O=C(CCNC(=O)c1ccc(Br)cc1)NCC(c1ccco1)N1CCCCC1 (configuration not stated), the inhibition falls from 17.7% to 17%.

Going from CCOC(=O)C1=C(COC(=O)[C@H](C)NS(=O)(=O)c2ccccc2F)NC(=O)NC1C (some centres not stated) to CC(=O)N1c2ccc(S(=O)(=O)NCCC(=O)N(C)C3CCCCC3)cc2CC1C (configuration not stated), the inhibition falls from 11% to -4.33%.

First: CC(=O)c1cc(C#N)c(SCC(=O)C(C)(C)C)nc1C
Second: CCOC(=O)c1cc(C)nc(S(C)(=O)=O)c1C#N
The inhibition of the first is lower: -15% for the first, 5.94% for the second.

Compared with Clc1nc(NC2CCCC2)nc(N2CCOCC2)n1, CN(C(=O)Cn1nnc(-c2ccc(F)cc2)n1)C1CCS(=O)(=O)C1 (configuration not stated) is higher in inhibition: -9.32% for the first, 9.49% for the second.

CCOC(=O)C1=C(c2ccccc2)O/C(=C(/C(=O)OC)C(F)(F)F)S1 was tested, and the inhibition was 39% (active).
For O=C(NC(=O)c1ccccc1)Nc1ccccc1O, the inhibition was 40% (active).
COc1ccc(C(=O)Nc2cc(C)ccc2NC(=O)COc2ccccc2)cc1 was tested, and the inhibition was 44.4% (active).
Cc1cccc(OCC(O)Cn2c(=N)n(CCN3CCOCC3)c3ccccc32)c1 (configuration not stated) was tested, and the inhibition was 31.7% (active).
For COc1ccc(/C=C/CN2CCCC(C(=O)c3cc(F)ccc3F)C2)cc1 (configuration not stated), the inhibition was 34.2% (active).
In the case of CC(C)(C)Nc1c(N)c(=O)oc2ccccc12, the inhibition is reported as 33.7% (active).
In the case of CCN1CCN(C(=O)Cn2nc(C)n3c(cc4c(OC)cccc43)c2=O)CC1, the inhibition is reported as 35.3% (active).
For CCCC(C)C(=O)OCC(=O)Nc1c(Br)cc(C)cc1Br (configuration not stated), the inhibition was 39.9% (active).
In the case of Cc1c(C)c2c(OCC(=O)N[C@@H](C(=O)O)c3ccccc3)cc3c(c2oc1=O)CCC(C)(C)O3, the inhibition is reported as 30.5% (active).
In the case of CN(CC(=O)Nc1cccc(F)c1)C(=O)C1CC(=O)N(CCc2ccccc2)C1 (configuration not stated), the inhibition is reported as 33.5% (active).
For c1ccc(-c2cc3c(NCC4COc5ccccc5O4)ncnc3s2)cc1 (configuration not stated), the inhibition was 31.8% (active).
With COc1cc(CC(=O)N/N=C/c2ccccc2)c([N+](=O)[O-])cc1OC the inhibition was 77% (active).
For Cc1c(CN2CC[C@@H](N3CCN(c4ccccn4)CC3)[C@H](O)C2)[nH]c2ccc(F)cc12, the inhibition was 51.4% (active).
For c1ccc(CC2CCN(c3nc4ccccc4n4cnnc34)CC2)cc1, the inhibition was 37.6% (active).
CCCCSc1[nH]c(=O)c(C(=O)OCC)cc1C#N was tested, and the inhibition was 30.2% (active).
In the case of CC(=O)N1c2ccc(S(=O)(=O)N(C)CC(=O)N(C)Cc3ccccc3)cc2CC1C (configuration not stated), the inhibition is reported as 36.2% (active).
COC(=O)CNc1nc(Cl)nc(N2CCC(C)CC2)n1 was tested, and the inhibition was 35.9% (active).
In the case of O=C(CCNS(=O)(=O)c1ccccc1)NCCSc1ccc(Br)cc1, the inhibition is reported as 45.1% (active).
